Source: PubChem BioAssay (NCI)
The panel holds about 83,000 compounds, 20% with a hit somewhere; the sample as a whole holds those more often.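 Growth was measured after 48 h exposure to one concentration of compound in 96-well plates. Values under 10 count as active.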 Unmarked numbers belong to inactive results. Calls of active or inactive are those of the source.

Assays:
Assay in all cases: NCI-60 one-dose screen, 48 h (100 = growth as untreated, 0 = no growth, -100 = all killed)
Settings in all cases: 10 µM unless noted
SK-MEL-2 melanoma = test system: SK-MEL-2 melanoma
EKVX NSCLC = test system: EKVX NSCLC
SN12C renal = test system: SN12C renal
UO-31 renal = test system: UO-31 renal
TK-10 renal = test system: TK-10 renal
A498 renal = test system: A498 renal
CCRF-CEM leukemia = test system: CCRF-CEM leukemia
MOLT-4 leukemia = test system: MOLT-4 leukemia
ACHN renal = test system: ACHN renal
CAKI-1 renal = test system: CAKI-1 renal

Question: For `N#CC(=C1SCS1)[N+](=O)[O-]`, which growth (SK-MEL-2 melanoma) is on record?
Answer: The growth was 19.2%.

Question: And the growth (EKVX NSCLC)?
Answer: Its growth is 63.7%.

Question: And the growth (SN12C renal)?
Answer: Its growth is 28%.

Question: What about the growth (UO-31 renal) of the same compound?
Answer: The growth was 32.3%.

Question: What about the growth (TK-10 renal) of the same compound?
Answer: Its growth is 3.93% (active).

Question: And the growth (A498 renal)?
Answer: The growth was 59.3%.

Question: And the growth (CCRF-CEM leukemia)?
Answer: The growth was 2.01% (active).

Question: What about the growth (MOLT-4 leukemia) of the same compound?
Answer: The growth was 3.81% (active).

Question: How did the growth (SK-MEL-2 melanoma) turn out when `CCOC(=O)C1=C(C(=O)c2ccccc2)C(c2cccc([N+](=O)[O-])c2)C(C(=O)c2ccccc2)=C(C(=O)OCC)N1` was run?
Answer: Its growth is 105%.

Question: What about the growth (EKVX NSCLC) of the same compound?
Answer: The growth was 87.9%.

Question: What about the growth (SN12C renal) of the same compound?
Answer: Its growth is 93.7%.

Question: What about the growth (TK-10 renal) of the same compound?
Answer: The growth was 112%.

Question: And the growth (ACHN renal)?
Answer: The growth was 88.4%.

Question: What about the growth (CAKI-1 renal) of the same compound?
Answer: Its growth is 79.6%.

Question: What about the growth (A498 renal) of the same compound?
Answer: Its growth is 104%.

Question: What about the growth (CCRF-CEM leukemia) of the same compound?
Answer: Its growth is 65%.

Question: And the growth (MOLT-4 leukemia)?
Answer: The growth was 52.2%.

Question: For `CC(C)c1ccc(C(=O)OC2CCCC2)cc1`, which growth (SK-MEL-2 melanoma) is on record?
Answer: The growth was 105%.

Question: What about the growth (EKVX NSCLC) of the same compound?
Answer: The growth was 92.6%.

Question: What about the growth (SN12C renal) of the same compound?
Answer: The growth was 97.5%.

Question: And the growth (UO-31 renal)?
Answer: The growth was 99.6%.

Question: What about the growth (ACHN renal) of the same compound?
Answer: The growth was 99.5%.

Question: What about the growth (CAKI-1 renal) of the same compound?
Answer: The growth was 98.8%.

Question: What about the growth (A498 renal) of the same compound?
Answer: Its growth is 117%.

Question: What about the growth (CCRF-CEM leukemia) of the same compound?
Answer: Its growth is 89.8%.

Question: And the growth (MOLT-4 leukemia)?
Answer: Its growth is 110%.

Question: What does the source list for `COc1c(C)c2c(c(O)c1C/C=C(\C)CCC(=O)O)C(=O)OC2`?
Answer: growth (SK-MEL-2 melanoma): 43.8%; growth (EKVX NSCLC): 48.2%; growth (SN12C renal): 34.4%; growth (UO-31 renal): 27.9%; growth (TK-10 renal): 42%; growth (CAKI-1 renal): 6.69% (active); growth (A498 renal): 61.7%; growth (CCRF-CEM leukemia): 26.1%; growth (MOLT-4 leukemia): 25.9%
